# Assay results taken from paper PMC11006913.
# Numbering of substitutions follows the chain as printed.
# Assays:
# Test in all cases: PBM; 200 nM protein, PBS
# Settings in all cases: dsDNA, one strand shown
# [1] = biological target: T1, PAX4 (Homo sapiens, UniProt O43316 9-242, R200K)
# T1 sequence: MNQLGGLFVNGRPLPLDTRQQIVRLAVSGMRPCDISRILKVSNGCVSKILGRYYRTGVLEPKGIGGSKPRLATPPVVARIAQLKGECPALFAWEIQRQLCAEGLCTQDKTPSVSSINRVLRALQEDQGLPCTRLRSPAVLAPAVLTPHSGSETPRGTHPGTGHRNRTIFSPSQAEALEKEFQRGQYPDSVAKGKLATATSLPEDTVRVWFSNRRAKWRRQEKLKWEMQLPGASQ
# [2] = biological target: T2, PAX4 (Homo sapiens, UniProt O43316 9-242)
# T2 sequence: T1 sequence with K192R
# [3] = biological target: HOXA2 (Homo sapiens, UniProt O43364 129-215, R185T)
# Sequence of HOXA2 (Homo sapiens, UniProt O43364 129-215, R185T) (O43364 129-215 R185T): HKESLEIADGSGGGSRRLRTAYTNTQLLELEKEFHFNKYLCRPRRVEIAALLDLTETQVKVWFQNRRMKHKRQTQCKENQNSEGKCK
# [4] = biological target: T3, PAX4 (Homo sapiens, UniProt O43316 9-242, R200Q)
# T3 sequence: T1 sequence with K192Q
# [5] = biological target: HOXA2 (Homo sapiens, UniProt O43364 129-215, R185K)
# Sequence of HOXA2 (Homo sapiens, UniProt O43364 129-215, R185K) (O43364 129-215 R185K): as the sequence (O43364 129-215 R185T) above, with T57K counted along it
# [6] = biological target: T4, PAX4 (Homo sapiens, UniProt O43316 9-242, F177V)
# T4 sequence: T1 sequence with F169V, K192R
# [7] = biological target: T5, PAX4 (Homo sapiens, UniProt O43316 9-242, F177Y)
# T5 sequence: T1 sequence with F169Y, K192R
# [8] = biological target: T6, PAX4 (Homo sapiens, UniProt O43316 9-242, R227W)
# T6 sequence: T1 sequence with K192R, R219W
# [9] = biological target: HOXA2 (Homo sapiens, UniProt O43364 129-215, Y150S)
# Sequence of HOXA2 (Homo sapiens, UniProt O43364 129-215, Y150S) (O43364 129-215 Y150S): as the sequence (O43364 129-215 R185T) above, with Y22S, T57R counted along it
# [10] = biological target: HOXA2 (Homo sapiens, UniProt O43364 129-215)
# Sequence of HOXA2 (Homo sapiens, UniProt O43364 129-215) (O43364 129-215): as the sequence (O43364 129-215 R185T) above, with T57R counted along it
# [11] = biological target: HOXD13 (Homo sapiens, UniProt P35453 263-343, T313R)
# Sequence of HOXD13 (Homo sapiens, UniProt P35453 263-343, T313R) (P35453 263-343 T313R): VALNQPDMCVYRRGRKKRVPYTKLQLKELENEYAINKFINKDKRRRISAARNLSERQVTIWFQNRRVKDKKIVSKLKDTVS
# [12] = biological target: HOXD13 (Homo sapiens, UniProt P35453 263-343)
# Sequence of HOXD13 (Homo sapiens, UniProt P35453 263-343) (P35453 263-343): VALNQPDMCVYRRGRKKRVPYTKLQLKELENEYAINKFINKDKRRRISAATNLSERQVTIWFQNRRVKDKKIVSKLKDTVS
# [13] = biological target: HOXD13 (Homo sapiens, UniProt P35453 263-343, T313A)
# Sequence of HOXD13 (Homo sapiens, UniProt P35453 263-343, T313A) (P35453 263-343 T313A): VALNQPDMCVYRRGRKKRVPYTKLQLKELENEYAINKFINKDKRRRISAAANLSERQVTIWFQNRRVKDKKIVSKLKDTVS
# [14] = biological target: MSX2 (Homo sapiens, UniProt P35548 130-214, R199I)
# Sequence of MSX2 (Homo sapiens, UniProt P35548 130-214, R199I) (P35548 130-214 R199I): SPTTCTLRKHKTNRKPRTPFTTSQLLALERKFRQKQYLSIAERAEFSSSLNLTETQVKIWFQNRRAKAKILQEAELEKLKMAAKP
# [15] = biological target: MSX2 (Homo sapiens, UniProt P35548 130-214)
# Sequence of MSX2 (Homo sapiens, UniProt P35548 130-214) (P35548 130-214): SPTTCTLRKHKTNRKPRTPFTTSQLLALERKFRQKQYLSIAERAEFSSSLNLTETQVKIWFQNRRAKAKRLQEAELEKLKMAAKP
# [16] = biological target: MSX2 (Homo sapiens, UniProt P35548 130-214, F161Y)
# Sequence of MSX2 (Homo sapiens, UniProt P35548 130-214, F161Y) (P35548 130-214 F161Y): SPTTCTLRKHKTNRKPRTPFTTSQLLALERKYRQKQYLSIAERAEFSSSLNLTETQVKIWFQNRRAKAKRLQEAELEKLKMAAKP
# [17] = biological target: HOXB9 (Homo sapiens, UniProt P17482 171-250)
# Sequence of HOXB9 (Homo sapiens, UniProt P17482 171-250) (P17482 171-250): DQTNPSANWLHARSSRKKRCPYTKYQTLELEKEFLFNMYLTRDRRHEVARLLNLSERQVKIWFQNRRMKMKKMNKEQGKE
# [18] = biological target: ALX3 (Homo sapiens, UniProt O95076 139-225, N203Q)
# Sequence of ALX3 (Homo sapiens, UniProt O95076 139-225, N203Q) (O95076 139-225 N203Q): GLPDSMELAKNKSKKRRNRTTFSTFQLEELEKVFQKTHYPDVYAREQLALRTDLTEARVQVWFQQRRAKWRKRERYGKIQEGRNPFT
# [19] = biological target: ALX3 (Homo sapiens, UniProt O95076 139-225)
# Sequence of ALX3 (Homo sapiens, UniProt O95076 139-225) (O95076 139-225): as the sequence (O95076 139-225 N203Q) above, with Q65N counted along it
# [20] = biological target: ALX3 (Homo sapiens, UniProt O95076 139-225, L168Q)
# Sequence of ALX3 (Homo sapiens, UniProt O95076 139-225, L168Q) (O95076 139-225 L168Q): as the sequence (O95076 139-225 N203Q) above, with L30Q, Q65N counted along it
# [21] = biological target: HOXB9 (Homo sapiens, UniProt P17482 171-250, R186Q)
# Sequence of HOXB9 (Homo sapiens, UniProt P17482 171-250, R186Q) (P17482 171-250 R186Q): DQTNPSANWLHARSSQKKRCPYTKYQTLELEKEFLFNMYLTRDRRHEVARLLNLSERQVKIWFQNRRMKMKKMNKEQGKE
# [22] = biological target: ALX3 (Homo sapiens, UniProt O95076 139-225, L168V)
# Sequence of ALX3 (Homo sapiens, UniProt O95076 139-225, L168V) (O95076 139-225 L168V): as the sequence (O95076 139-225 N203Q) above, with L30V, Q65N counted along it
# [23] = biological target: ALX3 (Homo sapiens, UniProt O95076 139-225, N203S)
# Sequence of ALX3 (Homo sapiens, UniProt O95076 139-225, N203S) (O95076 139-225 N203S): as the sequence (O95076 139-225 N203Q) above, with Q65S counted along it
# [24] = biological target: PROP1 (Homo sapiens, UniProt O75360 56-141)
# Sequence of PROP1 (Homo sapiens, UniProt O75360 56-141) (O75360 56-141): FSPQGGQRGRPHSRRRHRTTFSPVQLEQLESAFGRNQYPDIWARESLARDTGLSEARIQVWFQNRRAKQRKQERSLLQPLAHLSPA
# [25] = biological target: PROP1 (Homo sapiens, UniProt O75360 56-141, R99H)
# Sequence of PROP1 (Homo sapiens, UniProt O75360 56-141, R99H) (O75360 56-141 R99H): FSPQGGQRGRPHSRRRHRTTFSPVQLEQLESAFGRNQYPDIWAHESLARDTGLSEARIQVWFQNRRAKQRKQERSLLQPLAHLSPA
# [26] = biological target: PROP1 (Homo sapiens, UniProt O75360 56-141, F88S)
# Sequence of PROP1 (Homo sapiens, UniProt O75360 56-141, F88S) (O75360 56-141 F88S): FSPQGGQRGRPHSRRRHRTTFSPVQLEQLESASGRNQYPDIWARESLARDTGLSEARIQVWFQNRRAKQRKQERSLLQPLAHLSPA
sequence,measurement,setting,value
GGCTTCCA,binding signal,[1],"9.19 upbm affinity estimate (log intensity, higher = more binding, comparable within an allelic series)"
same,binding signal,[2],"9.03 upbm affinity estimate (log intensity, higher = more binding, comparable within an allelic series)"
same,binding signal,[3],"7.05 upbm affinity estimate (log intensity, higher = more binding, comparable within an allelic series)"
same,binding signal,[4],"9.42 upbm affinity estimate (log intensity, higher = more binding, comparable within an allelic series)"
same,binding signal,[5],"10.4 upbm affinity estimate (log intensity, higher = more binding, comparable within an allelic series)"
same,binding signal,[6],"9.33 upbm affinity estimate (log intensity, higher = more binding, comparable within an allelic series)"
same,binding signal,[7],"9.37 upbm affinity estimate (log intensity, higher = more binding, comparable within an allelic series)"
same,binding signal,[8],"9.41 upbm affinity estimate (log intensity, higher = more binding, comparable within an allelic series)"
same,binding signal,[9],"10.5 upbm affinity estimate (log intensity, higher = more binding, comparable within an allelic series)"
same,binding signal,[10],"7.18 upbm affinity estimate (log intensity, higher = more binding, comparable within an allelic series)"
TAAAGTAA,binding signal,[1],"10.7 upbm affinity estimate (log intensity, higher = more binding, comparable within an allelic series)"
same,binding signal,[2],"10.9 upbm affinity estimate (log intensity, higher = more binding, comparable within an allelic series)"
same,binding signal,[4],"10.8 upbm affinity estimate (log intensity, higher = more binding, comparable within an allelic series)"
CCTCCCCC,binding signal,[1],"9.47 upbm affinity estimate (log intensity, higher = more binding, comparable within an allelic series)"
same,binding signal,[2],"9.49 upbm affinity estimate (log intensity, higher = more binding, comparable within an allelic series)"
same,binding signal,[11],"9.14 upbm affinity estimate (log intensity, higher = more binding, comparable within an allelic series)"
same,binding signal,[4],"9.57 upbm affinity estimate (log intensity, higher = more binding, comparable within an allelic series)"
same,binding signal,[12],"9.51 upbm affinity estimate (log intensity, higher = more binding, comparable within an allelic series)"
same,binding signal,[6],"9.21 upbm affinity estimate (log intensity, higher = more binding, comparable within an allelic series)"
same,binding signal,[7],"9.2 upbm affinity estimate (log intensity, higher = more binding, comparable within an allelic series)"
same,binding signal,[13],"9.46 upbm affinity estimate (log intensity, higher = more binding, comparable within an allelic series)"
same,binding signal,[8],"9.23 upbm affinity estimate (log intensity, higher = more binding, comparable within an allelic series)"
GTACGTAA,binding signal,[1],"10.4 upbm affinity estimate (log intensity, higher = more binding, comparable within an allelic series)"
same,binding signal,[2],"10.6 upbm affinity estimate (log intensity, higher = more binding, comparable within an allelic series)"
same,binding signal,[4],"10.6 upbm affinity estimate (log intensity, higher = more binding, comparable within an allelic series)"
CTAATAAC,binding signal,[1],"11.1 upbm affinity estimate (log intensity, higher = more binding, comparable within an allelic series)"
same,binding signal,[2],"11.3 upbm affinity estimate (log intensity, higher = more binding, comparable within an allelic series)"
same,binding signal,[4],"11.1 upbm affinity estimate (log intensity, higher = more binding, comparable within an allelic series)"
same,binding signal,[6],"10.4 upbm affinity estimate (log intensity, higher = more binding, comparable within an allelic series)"
GAGCAGGC,binding signal,[1],"9.17 upbm affinity estimate (log intensity, higher = more binding, comparable within an allelic series)"
same,binding signal,[2],"9.18 upbm affinity estimate (log intensity, higher = more binding, comparable within an allelic series)"
same,binding signal,[3],"7.17 upbm affinity estimate (log intensity, higher = more binding, comparable within an allelic series)"
same,binding signal,[4],"9.24 upbm affinity estimate (log intensity, higher = more binding, comparable within an allelic series)"
same,binding signal,[5],"10.1 upbm affinity estimate (log intensity, higher = more binding, comparable within an allelic series)"
same,binding signal,[6],"9.28 upbm affinity estimate (log intensity, higher = more binding, comparable within an allelic series)"
same,binding signal,[7],"9.26 upbm affinity estimate (log intensity, higher = more binding, comparable within an allelic series)"
same,binding signal,[8],"9.32 upbm affinity estimate (log intensity, higher = more binding, comparable within an allelic series)"
same,binding signal,[9],"10.5 upbm affinity estimate (log intensity, higher = more binding, comparable within an allelic series)"
same,binding signal,[10],"7.04 upbm affinity estimate (log intensity, higher = more binding, comparable within an allelic series)"
CATTTAAC,binding signal,[1],"10.7 upbm affinity estimate (log intensity, higher = more binding, comparable within an allelic series)"
same,binding signal,[2],"10.9 upbm affinity estimate (log intensity, higher = more binding, comparable within an allelic series)"
same,binding signal,[4],"10.8 upbm affinity estimate (log intensity, higher = more binding, comparable within an allelic series)"
same,binding signal,[6],"10.2 upbm affinity estimate (log intensity, higher = more binding, comparable within an allelic series)"
GTGTAATA,binding signal,[1],"10.9 upbm affinity estimate (log intensity, higher = more binding, comparable within an allelic series)"
same,binding signal,[2],"11.1 upbm affinity estimate (log intensity, higher = more binding, comparable within an allelic series)"
same,binding signal,[4],"10.8 upbm affinity estimate (log intensity, higher = more binding, comparable within an allelic series)"
same,binding signal,[6],"10.4 upbm affinity estimate (log intensity, higher = more binding, comparable within an allelic series)"
AGGGGGCC,binding signal,[1],"8.96 upbm affinity estimate (log intensity, higher = more binding, comparable within an allelic series)"
same,binding signal,[2],"9.02 upbm affinity estimate (log intensity, higher = more binding, comparable within an allelic series)"
same,binding signal,[3],"7.23 upbm affinity estimate (log intensity, higher = more binding, comparable within an allelic series)"
same,binding signal,[14],"9.51 upbm affinity estimate (log intensity, higher = more binding, comparable within an allelic series)"
same,binding signal,[4],"9.05 upbm affinity estimate (log intensity, higher = more binding, comparable within an allelic series)"
same,binding signal,[5],"10.2 upbm affinity estimate (log intensity, higher = more binding, comparable within an allelic series)"
same,binding signal,[6],"9.04 upbm affinity estimate (log intensity, higher = more binding, comparable within an allelic series)"
same,binding signal,[15],"9.64 upbm affinity estimate (log intensity, higher = more binding, comparable within an allelic series)"
same,binding signal,[7],"9.04 upbm affinity estimate (log intensity, higher = more binding, comparable within an allelic series)"
same,binding signal,[16],"9.59 upbm affinity estimate (log intensity, higher = more binding, comparable within an allelic series)"
same,binding signal,[8],"9.1 upbm affinity estimate (log intensity, higher = more binding, comparable within an allelic series)"
same,binding signal,[9],"10.2 upbm affinity estimate (log intensity, higher = more binding, comparable within an allelic series)"
same,binding signal,[10],"7.17 upbm affinity estimate (log intensity, higher = more binding, comparable within an allelic series)"
CCCTAATA,binding signal,[1],"11.3 upbm affinity estimate (log intensity, higher = more binding, comparable within an allelic series)"
same,binding signal,[2],"11.6 upbm affinity estimate (log intensity, higher = more binding, comparable within an allelic series)"
same,binding signal,[17],"10.3 upbm affinity estimate (log intensity, higher = more binding, comparable within an allelic series)"
same,binding signal,[18],"8.25 upbm affinity estimate (log intensity, higher = more binding, comparable within an allelic series)"
same,binding signal,[4],"11.2 upbm affinity estimate (log intensity, higher = more binding, comparable within an allelic series)"
same,binding signal,[6],"10.2 upbm affinity estimate (log intensity, higher = more binding, comparable within an allelic series)"
same,binding signal,[19],"10.9 upbm affinity estimate (log intensity, higher = more binding, comparable within an allelic series)"
same,binding signal,[7],"10.5 upbm affinity estimate (log intensity, higher = more binding, comparable within an allelic series)"
same,binding signal,[20],"8.97 upbm affinity estimate (log intensity, higher = more binding, comparable within an allelic series)"
same,binding signal,[21],"10.2 upbm affinity estimate (log intensity, higher = more binding, comparable within an allelic series)"
same,binding signal,[22],"8.89 upbm affinity estimate (log intensity, higher = more binding, comparable within an allelic series)"
same,binding signal,[8],"10.6 upbm affinity estimate (log intensity, higher = more binding, comparable within an allelic series)"
same,binding signal,[23],"8.32 upbm affinity estimate (log intensity, higher = more binding, comparable within an allelic series)"
CCGGGCCC,binding signal,[1],"9.07 upbm affinity estimate (log intensity, higher = more binding, comparable within an allelic series)"
same,binding signal,[2],"9.07 upbm affinity estimate (log intensity, higher = more binding, comparable within an allelic series)"
same,binding signal,[4],"9.07 upbm affinity estimate (log intensity, higher = more binding, comparable within an allelic series)"
same,binding signal,[6],"9.05 upbm affinity estimate (log intensity, higher = more binding, comparable within an allelic series)"
same,binding signal,[7],"9 upbm affinity estimate (log intensity, higher = more binding, comparable within an allelic series)"
same,binding signal,[24],"6.54 upbm affinity estimate (log intensity, higher = more binding, comparable within an allelic series)"
same,binding signal,[25],"6.73 upbm affinity estimate (log intensity, higher = more binding, comparable within an allelic series)"
same,binding signal,[26],"6.36 upbm affinity estimate (log intensity, higher = more binding, comparable within an allelic series)"
same,binding signal,[8],"9.12 upbm affinity estimate (log intensity, higher = more binding, comparable within an allelic series)"
CCGGGGGA,binding signal,[1],"9.19 upbm affinity estimate (log intensity, higher = more binding, comparable within an allelic series)"
same,binding signal,[2],"9.35 upbm affinity estimate (log intensity, higher = more binding, comparable within an allelic series)"
same,binding signal,[14],"9.52 upbm affinity estimate (log intensity, higher = more binding, comparable within an allelic series)"
same,binding signal,[4],"9.16 upbm affinity estimate (log intensity, higher = more binding, comparable within an allelic series)"
same,binding signal,[6],"9.14 upbm affinity estimate (log intensity, higher = more binding, comparable within an allelic series)"
same,binding signal,[15],"9.61 upbm affinity estimate (log intensity, higher = more binding, comparable within an allelic series)"
same,binding signal,[7],"9.09 upbm affinity estimate (log intensity, higher = more binding, comparable within an allelic series)"
same,binding signal,[16],"9.5 upbm affinity estimate (log intensity, higher = more binding, comparable within an allelic series)"
same,binding signal,[8],"9.22 upbm affinity estimate (log intensity, higher = more binding, comparable within an allelic series)"
